# Measured values reported in PubChem BioAssay.
# Unmarked numbers belong to inactive results. For some assays here: Potency and affinity values are given separately. The list shows a part of the results. Where a call stands in place of a potency, no number is given. Calls of active or inactive are those of the source.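 How the source made its calls, unless noted: active means fluorescence ratio normalized to control raised more than 50% in primary screen plus both repeat runs; inactive means the rest.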
# Columns and labels:
# [1] = parental CHO-K1 cell activation, no KCNQ2 – FluxOR thallium flux, duplicate, counter-screen for KCNQ2 potentiator project, confirmation (AID 2282;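 active means signal rise of at least 3 SD above the untreated control mean, in both duplicate wells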;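 further: counter screen of KCNQ2 potentiator hits so any rise reflects channel-independent effects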); conditions: parental CHO-K1 cells, FluxOR thallium flux fluorescence; at 10 µM; active compounds read high; zero = vehicle mean+3SD, 100% = vehicle-minus-blank window
# [2] = molecular target: Potassium voltage-gated channel subfamily KQT member 1 (Homo sapiens) (UniProt P51787); test: KCNQ1 activation in stable CHO cells – cell-based, FluxOR thallium flux, selectivity assay for KCNQ2 potentiator project, confirmation (AID 2283;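 active means fluorescence ratio rise of at least 3 SD of vehicle wells above their mean, in both replicate wells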); conditions: FluxOR thallium flux fluorescence, at 10 µM, active compounds read high, beyond 3SD, as % of vehicle-control signal
# Sequence of Potassium voltage-gated channel subfamily KQT member 1 (Homo sapiens) (P51787 whole entry, looked up): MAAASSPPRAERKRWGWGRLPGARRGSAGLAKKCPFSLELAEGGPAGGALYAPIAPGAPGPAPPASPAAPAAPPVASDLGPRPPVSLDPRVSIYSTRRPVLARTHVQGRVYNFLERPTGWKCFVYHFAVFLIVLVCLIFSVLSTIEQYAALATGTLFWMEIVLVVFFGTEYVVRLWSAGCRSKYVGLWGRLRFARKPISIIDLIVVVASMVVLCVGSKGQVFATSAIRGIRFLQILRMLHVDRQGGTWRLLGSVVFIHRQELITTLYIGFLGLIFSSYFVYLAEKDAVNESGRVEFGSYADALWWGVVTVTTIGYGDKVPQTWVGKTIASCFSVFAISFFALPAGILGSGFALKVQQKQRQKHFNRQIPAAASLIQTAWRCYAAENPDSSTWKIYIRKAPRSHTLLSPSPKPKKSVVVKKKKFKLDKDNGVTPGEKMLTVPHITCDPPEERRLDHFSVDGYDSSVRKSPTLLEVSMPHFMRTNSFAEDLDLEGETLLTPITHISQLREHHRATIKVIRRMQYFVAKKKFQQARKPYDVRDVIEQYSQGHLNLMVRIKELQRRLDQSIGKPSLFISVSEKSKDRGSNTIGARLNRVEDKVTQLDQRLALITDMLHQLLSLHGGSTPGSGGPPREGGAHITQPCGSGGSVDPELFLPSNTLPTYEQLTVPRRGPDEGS
# [3] = molecular target: Potassium voltage-gated channel subfamily KQT member 2 (Rattus norvegicus) (UniProt O88943); test: KCNQ2 potassium channel activity enhancers – cell-based, CHO, FluxOR thallium flux, duplicate, confirmation (AID 2287;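 active means fluorescence ratio rising 3 SD or more over the vehicle control mean in both replicates, plus primary screen hit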;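 further: peak minus minimum thallium fluorescence divided by baseline after K/Tl stimulus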); conditions: CHO-KCNQ2 cells, FluxOR thallium flux fluorescence; at 10 µM; active compounds read high
# Sequence of Potassium voltage-gated channel subfamily KQT member 2 (Rattus norvegicus) (O88943 whole entry, looked up): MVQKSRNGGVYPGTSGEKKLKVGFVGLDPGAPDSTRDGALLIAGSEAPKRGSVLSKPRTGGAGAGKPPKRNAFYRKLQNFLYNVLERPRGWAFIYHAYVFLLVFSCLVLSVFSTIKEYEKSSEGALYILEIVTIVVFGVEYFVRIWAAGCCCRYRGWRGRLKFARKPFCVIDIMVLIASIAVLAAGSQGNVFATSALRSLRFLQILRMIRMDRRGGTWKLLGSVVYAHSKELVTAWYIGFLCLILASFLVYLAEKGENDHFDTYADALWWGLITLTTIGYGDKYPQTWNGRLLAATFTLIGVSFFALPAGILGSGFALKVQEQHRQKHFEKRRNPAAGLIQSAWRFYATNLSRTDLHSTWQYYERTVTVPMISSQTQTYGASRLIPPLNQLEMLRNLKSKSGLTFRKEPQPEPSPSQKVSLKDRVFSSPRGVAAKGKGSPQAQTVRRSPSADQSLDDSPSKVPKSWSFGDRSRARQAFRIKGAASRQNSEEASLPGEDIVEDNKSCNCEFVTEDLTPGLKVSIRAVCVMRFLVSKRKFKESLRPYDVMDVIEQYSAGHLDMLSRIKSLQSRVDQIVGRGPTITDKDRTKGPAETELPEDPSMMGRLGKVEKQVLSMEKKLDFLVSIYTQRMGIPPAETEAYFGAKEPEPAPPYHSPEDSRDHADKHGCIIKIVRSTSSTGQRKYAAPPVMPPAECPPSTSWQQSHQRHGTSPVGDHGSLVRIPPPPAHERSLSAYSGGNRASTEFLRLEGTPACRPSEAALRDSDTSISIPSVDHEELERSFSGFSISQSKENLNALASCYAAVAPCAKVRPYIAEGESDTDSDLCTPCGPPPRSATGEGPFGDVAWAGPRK
# [4] = system: TRPC4 beta (transient receptor potential cation channel C4), mouse; test: TRPC4 cation channel opening, retest – cell-based, Fluo4 calcium, HEK293 TRPC4beta/mu-opioid, duplicates, 10 µM, confirmation (AID 2426); conditions: Fluo4 calcium fluorescence, at 10 µM; active compounds read high
# [5] = system: transient receptor potential cation channel C4 beta (TRPC4), mouse; test: TRPC4 cation channel opening, second retest – cell-based, second round, Fluo4, HEK293 TRPC4beta/mu-opioid, 1 µM, confirmation (AID 2461;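 active means primary screen active and over 50% activation in each of two duplicate runs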); conditions: Fluo4 calcium fluorescence, at 1 µM; active compounds read high
# [6] = system: TRPC4 (transient receptor potential cation channel C4 beta), mouse; test: potentiation of DAMGO EC20 TRPC4 response – cell-based, second round, Fluo-4, HEK293 TRPC4beta/mu-opioid, 1 µM, confirmation (AID 2554;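 active means primary screen hit whose fluorescence ratio, in both repeats, exceeds the weak agonist control mean by 3 SD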); conditions: DAMGO EC20, Fluo-4 calcium flux, at 1 µM; active compounds read high
# [7] = system: TRPC4 beta (transient receptor potential cation channel C4), mouse; test: potentiation of DAMGO EC20 TRPC4 response – cell-based, Fluo-4, HEK293 TRPC4beta/mu-opioid, confirmation (AID 2555;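 active means primary screen hit whose calcium fluorescence ratio, in both repeats, exceeds the weak agonist control mean by 3 SD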); conditions: DAMGO EC20, Fluo-4 calcium flux, at 10 µM; active compounds read high
# [8] = molecular target: Short transient receptor potential channel 4 (Mus musculus) (UniProt Q9QUQ5); test: blockers of DAMGO-evoked TRPC4 calcium flux – cell-based, Fluo4, HEK293 TRPC4beta/mu-opioid, confirmation (AID 2636;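 active means calcium signal cut by more than 3 SD below the full-agonist control yet still positive, in both repeats and the earlier primary screen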); conditions: at 10 µM; active compounds read high
# Sequence of Short transient receptor potential channel 4 (Mus musculus) (Q9QUQ5 whole entry, looked up): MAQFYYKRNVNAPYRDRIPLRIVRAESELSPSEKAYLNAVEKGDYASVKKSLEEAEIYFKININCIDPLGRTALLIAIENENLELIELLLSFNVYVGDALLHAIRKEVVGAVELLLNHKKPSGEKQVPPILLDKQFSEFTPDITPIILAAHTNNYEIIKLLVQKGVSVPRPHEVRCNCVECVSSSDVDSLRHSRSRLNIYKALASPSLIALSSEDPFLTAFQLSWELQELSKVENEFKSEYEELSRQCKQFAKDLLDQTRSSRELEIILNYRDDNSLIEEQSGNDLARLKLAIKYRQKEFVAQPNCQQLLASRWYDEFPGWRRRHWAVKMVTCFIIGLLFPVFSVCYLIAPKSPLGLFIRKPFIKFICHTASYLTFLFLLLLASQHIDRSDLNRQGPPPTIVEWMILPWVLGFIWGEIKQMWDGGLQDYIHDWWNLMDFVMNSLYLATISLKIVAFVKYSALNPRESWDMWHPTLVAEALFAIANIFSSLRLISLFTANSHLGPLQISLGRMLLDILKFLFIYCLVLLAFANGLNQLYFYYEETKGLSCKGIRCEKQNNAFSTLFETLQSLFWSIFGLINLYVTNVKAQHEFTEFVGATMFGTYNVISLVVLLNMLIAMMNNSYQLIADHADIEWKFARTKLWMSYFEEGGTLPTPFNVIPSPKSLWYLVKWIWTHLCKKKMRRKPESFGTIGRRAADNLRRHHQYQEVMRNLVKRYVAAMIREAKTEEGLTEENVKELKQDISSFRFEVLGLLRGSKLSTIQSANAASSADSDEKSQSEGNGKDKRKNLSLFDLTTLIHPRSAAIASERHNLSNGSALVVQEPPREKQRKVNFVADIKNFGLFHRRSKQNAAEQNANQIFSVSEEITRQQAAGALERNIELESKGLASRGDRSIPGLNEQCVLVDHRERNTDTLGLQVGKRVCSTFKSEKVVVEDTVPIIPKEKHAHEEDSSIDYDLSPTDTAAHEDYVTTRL
# [9] = molecular target: Short transient receptor potential channel 4 (Mus musculus) (UniProt Q9QUQ5); test: blockers of DAMGO-evoked TRPC4 calcium flux – cell-based, second round, Fluo4, HEK293 TRPC4beta/mu-opioid, 1 µM, confirmation (AID 2637;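 active means calcium signal ratio cut to more than 3 SD under the fully stimulated control mean yet still positive, in both repeats and the primary screen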); conditions: at 1 µM; active compounds read high
# [10] = molecular target: Short transient receptor potential channel 4 (Mus musculus) (UniProt Q9QUQ5); test: calcium entry via TRPC4 opening agents – cell-based, HEK293 TRPC4/mu-opioid, Fluo-4 calcium, dose response (AID 434937;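 active means primary screen activator hit with a dose response curve and TRPC4 channel activation at any tested dose; inactive means no activation, no dose response, or not a primary hit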); conditions: HEK293 TRPC4 cells, Fluo-4 calcium fluorescence ratio; series mostly up to 20 µM
# [11] = molecular target: Short transient receptor potential channel 4 (Mus musculus) (UniProt Q9QUQ5); test: potentiation of DAMGO-evoked TRPC4 calcium signal – cell-based, HEK293 TRPC4/mu-opioid, Fluo-4 calcium, EC20 DAMGO, dose response (AID 434941;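 active means earlier screen potentiator hit that boosts the TRPC4 ion channel at some dose, with a dose response; inactive means no potentiation, no dose response, or not a prior hit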;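 further: calcium entry triggered by an EC20 dose of DAMGO at the co-expressed mu-opioid receptor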); conditions: HEK293 TRPC4/mu-opioid cells, Fluo-4 calcium fluorescence; series mostly up to 20 µM
# [12] = molecular target: Short transient receptor potential channel 4 (Mus musculus) (UniProt Q9QUQ5); test: block of DAMGO-driven TRPC4 calcium entry – cell-based, HEK293 TRPC4/mu-opioid, Fluo-4 calcium, dose response (AID 434942;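 active means primary screen inhibitor hit that blocks the TRPC4 channel at some tested dose, yielding a dose curve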); conditions: HEK293 TRPC4/mu-opioid cells, DAMGO-evoked Fluo-4 calcium ratio; series mostly up to 20 µM
# [13] = molecular target: Short transient receptor potential channel 6 (Mus musculus) (UniProt Q61143); test: TRPC6 blockade by TRPC4 inhibitor hits – cell-based, HEK293, membrane potential dye, duplicate, selectivity assay for TRPC4 inhibitor project, confirmation (AID 434948;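 active means active in primary screen and both duplicates, each dropping signal beyond three positive-control SD with fluorescence still positive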); conditions: HEK293 TRPC6, membrane potential dye fluorescence, at 10 µM, stimulated with maximal-effect acetylcholine; active compounds read high
# Sequence of Short transient receptor potential channel 6 (Mus musculus) (Q61143 whole entry, looked up): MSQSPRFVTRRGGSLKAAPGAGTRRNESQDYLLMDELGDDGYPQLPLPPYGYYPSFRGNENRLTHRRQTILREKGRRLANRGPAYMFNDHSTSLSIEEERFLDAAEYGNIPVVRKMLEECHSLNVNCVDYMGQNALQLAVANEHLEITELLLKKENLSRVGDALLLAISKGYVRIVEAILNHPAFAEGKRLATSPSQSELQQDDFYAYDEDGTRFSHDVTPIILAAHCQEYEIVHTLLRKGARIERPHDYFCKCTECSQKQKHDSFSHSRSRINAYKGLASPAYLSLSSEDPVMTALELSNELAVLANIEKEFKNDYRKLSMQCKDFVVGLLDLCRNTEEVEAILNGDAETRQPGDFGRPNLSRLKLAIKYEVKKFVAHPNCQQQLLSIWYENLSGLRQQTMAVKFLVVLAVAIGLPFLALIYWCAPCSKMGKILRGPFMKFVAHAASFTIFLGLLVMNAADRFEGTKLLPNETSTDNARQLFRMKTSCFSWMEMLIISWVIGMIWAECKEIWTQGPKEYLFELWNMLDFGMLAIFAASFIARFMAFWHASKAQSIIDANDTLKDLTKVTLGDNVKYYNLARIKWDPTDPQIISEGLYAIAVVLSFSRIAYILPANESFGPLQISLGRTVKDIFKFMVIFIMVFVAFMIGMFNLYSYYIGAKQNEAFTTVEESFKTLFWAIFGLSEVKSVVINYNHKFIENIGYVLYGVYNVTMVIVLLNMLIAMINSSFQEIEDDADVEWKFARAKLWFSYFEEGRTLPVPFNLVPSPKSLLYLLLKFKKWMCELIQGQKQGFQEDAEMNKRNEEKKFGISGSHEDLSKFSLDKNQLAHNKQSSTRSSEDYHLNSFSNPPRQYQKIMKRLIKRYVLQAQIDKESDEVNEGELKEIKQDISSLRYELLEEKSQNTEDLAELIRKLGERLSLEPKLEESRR
# [14] = molecular target: Short transient receptor potential channel 6 (Mus musculus) (UniProt Q61143); test: TRPC6 opening by TRPC4 activator hits – cell-based, HEK293, membrane potential dye, duplicate, selectivity assay for TRPC4 activator project, confirmation (AID 434950;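 active means membrane potential signal rise above negative control mean plus 3 SD in both duplicates, also active in the earlier TRPC4 screen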); conditions: HEK293 TRPC6, membrane potential fluorescence, at 10 µM; activation: active compounds read high; outcome: activation
# [15] = molecular target: Short transient receptor potential channel 6 (Mus musculus) (UniProt Q61143); test: positive modulators of mouse TRPC6 channel – HEK293 cells, membrane potential dye, duplicate, selectivity assay for TRPC4 potentiator project, confirmation (AID 434952;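 active means compound raising the membrane signal above positive-control mean plus 3 SD in both repeats, and a primary screen hit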); conditions: HEK293 TRPC6, membrane potential dye fluorescence, at 10 µM, maximal acetylcholine added after compound; active compounds read high
# [16] = molecular target: Short transient receptor potential channel 4 (Mus musculus) (UniProt Q9QUQ5); test: calcium flux activators in TRPC4/5HT1a cells, counter-screen for TRPC4 activator project, cell-based, second counter screen, HEK293 TRPC4/5HT1a, Fluo-4 (AID 434977;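 active means calcium signal rise above buffer-control mean plus 5 SD in both duplicates, and also a hit in the primary screen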); conditions: Fluo-4 calcium flux, at 10 µM; active compounds read high
# [17] = serotonin-gated TRPC4 signal block – cell-based, second counter screen, HEK293 TRPC4/5HT1a, Fluo-4, counter-screen for TRPC4 inhibitor project, confirmation (AID 434978;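 active means primary screen active whose calcium signal fell more than 3 SD beyond the full-serotonin control mean in both duplicate plates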;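 further: serotonin given first at submaximal then at maximal dose after compound preincubation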); conditions: Fluo-4 calcium flux, at 10 µM, serotonin added to trigger calcium flux; active compounds read high
# [18] = system: TRPC4 (mouse), co-expressed with 5HT1a in HEK293; test: enhancement of serotonin-evoked TRPC4 response – cell-based, second counter screen, HEK293 TRPC4/5HT1a, Fluo-4, counter-screen for TRPC4 potentiator project, confirmation (AID 434979;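 active means signal rise over 3 SD above mean of control wells given weak agonist, in both repeats and first screen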); conditions: Fluo-4 calcium flux, at 10 µM, serotonin added at its EC20 dose; active compounds read high
# [19] = nonspecific calcium rise without TRPC4 – cell-based, HEK293 mu-opioid receptor line, counter-screen for TRPC4 activator project, confirmation (AID 449723;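 active means hit in primary screen, with calcium signal over 5 SD above buffer well mean in both duplicates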;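 further: counter screen cells carry the mu-opioid receptor alone and lack TRPC4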); conditions: HEK293 mu-opioid cells, Fluo-4 calcium fluorescence, at 10 µM; active compounds read high
# [20] = nonspecific potentiation of DAMGO calcium response – cell-based, HEK293 mu-opioid receptor line, counter-screen for TRPC4 allosteric potentiator project, confirmation (AID 449724;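 active means calcium signal rise more than 3 SD above the low-dose agonist control mean, in both duplicate plates and the primary screen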); conditions: HEK293 mu-opioid receptor cells, Fluo-4 calcium flux, at 10 µM, compound added before EC20 DAMGO stimulus; active compounds read high
smiles,measurement,setting,value
COc1ccc(NC(=O)CCCC2CCCCC2)c(OC)c1,activity increase over 3SD of controls,[1],-19.3%
same,activation over 3SD threshold,[2],-6.1%
same,"potentiation, less the hit threshold",[3],80% (active)
Cc1ccc(S(=O)(=O)Nc2ccc(N=Nc3ccc(O)cc3)cc2)cc1,outcome,[4],inactive
same,outcome,[5],inactive
same,outcome,[6],inactive
same,outcome,[7],inactive
same,outcome,[8],inactive
same,outcome,[9],inactive
same,outcome,[10],inactive
same,outcome,[11],inactive
same,outcome,[12],inactive
same,outcome,[13],inactive
same,outcome,[14],inactive
same,outcome,[15],inactive
same,outcome,[16],inactive
same,outcome,[17],inactive
same,outcome,[18],inactive
same,outcome,[19],inactive
same,outcome,[20],inactive
COc1ccc(C(=O)c2no[n+]([O-])c2C(=O)c2ccc(OC)cc2)cc1,outcome,[4],inactive
same,outcome,[5],inactive
same,potentiation,[6],9% (active)
same,potentiation,[7],50% (active)
same,outcome,[8],inactive
same,outcome,[9],inactive
same,outcome,[10],inactive
same,outcome,[11],inactive
same,outcome,[12],inactive
same,outcome,[13],inactive
same,outcome,[14],inactive
same,outcome,[15],inactive
same,outcome,[16],inactive
same,outcome,[17],inactive
same,potentiation,[18],51.2% (active)
same,outcome,[19],inactive
same,outcome,[20],inactive
COC(=O)c1ccccc1NC(=O)c1cnn2cccnc12,outcome,[4],inactive
same,outcome,[5],inactive
same,outcome,[6],inactive
same,potentiation,[7],16% (active)
same,outcome,[8],inactive
same,outcome,[9],inactive
same,outcome,[10],inactive
same,outcome,[11],inactive
same,outcome,[12],inactive
same,outcome,[13],inactive
same,outcome,[14],inactive
same,outcome,[15],inactive
same,outcome,[16],inactive
same,outcome,[17],inactive
same,potentiation,[18],40.2% (active)
same,outcome,[19],inactive
same,outcome,[20],inactive
COc1ccc(CCN2CCCC(CN(C)C(=O)c3ccoc3)C2)cc1 (configuration not stated),outcome,[4],inactive
same,outcome,[5],inactive
same,outcome,[6],inactive
same,outcome,[7],inactive
same,outcome,[8],inactive
same,outcome,[9],inactive
same,outcome,[10],inactive
same,outcome,[11],inactive
same,outcome,[12],inactive
same,outcome,[13],inactive
same,outcome,[14],inactive
same,outcome,[15],inactive
same,outcome,[16],inactive
same,outcome,[17],inactive
same,potentiation,[18],14.1% (active)
same,outcome,[19],inactive
same,outcome,[20],inactive
CC(=O)Nc1nc2ccc(S(=O)(=O)N3CCCCC3)cc2s1,outcome,[4],inactive
same,outcome,[5],inactive
same,outcome,[6],inactive
same,outcome,[7],inactive
same,outcome,[8],inactive
same,outcome,[9],inactive
same,outcome,[10],inactive
same,outcome,[11],inactive
same,outcome,[12],inactive
same,outcome,[13],inactive
same,outcome,[14],inactive
same,outcome,[15],inactive
same,outcome,[16],inactive
same,outcome,[17],inactive
same,outcome,[18],inactive
same,outcome,[19],inactive
same,outcome,[20],inactive
CC(=O)Cn1ncc(N2CCOCC2)cc1=O,outcome,[4],inactive
same,outcome,[5],inactive
same,outcome,[6],inactive
same,outcome,[7],inactive
same,outcome,[8],inactive
same,outcome,[9],inactive
same,outcome,[10],inactive
same,outcome,[11],inactive
same,outcome,[12],inactive
same,outcome,[13],inactive
same,outcome,[14],inactive
same,outcome,[15],inactive
same,outcome,[16],inactive
same,outcome,[17],inactive
same,outcome,[18],inactive
same,outcome,[19],inactive
same,outcome,[20],inactive
COc1ccc(CNc2ccc(Cl)cc2)cc1Cn1ccnc1,outcome,[4],inactive
same,outcome,[5],inactive
same,outcome,[6],inactive
same,outcome,[7],inactive
same,outcome,[8],inactive
same,outcome,[9],inactive
same,outcome,[10],inactive
same,outcome,[11],inactive
same,outcome,[12],inactive
same,outcome,[13],inactive
same,outcome,[14],inactive
same,outcome,[15],inactive
same,outcome,[16],inactive
same,outcome,[17],inactive
same,outcome,[18],inactive
same,outcome,[19],inactive
same,outcome,[20],inactive
